Among the data in PubChem BioAssay (NCI) are growth values, retold here.

Test systems include NCI-H23 lung; NCI-H226 lung; NCI-H322M lung; HOP-62 NSCLC; NCI-H460 lung; HOP-92 NSCLC; NCI-H522 lung; A549/ATCC NSCLC; 786-0 renal; COLO 205 colon; DU-145 prostate; K-562 leukemia; MALME-3M melanoma; MDA-MB-231 breast; SF-268 CNS; SF-295 CNS; SF-539 CNS; UACC-257 melanoma; M14 melanoma.
Common to all, as to assay: NCI-60 one-dose screen, 48 h (100 = growth as untreated, 0 = no growth, -100 = all killed)
Common to all, as to details: 10 µM

The panel holds about 83,000 compounds, 20% with a hit somewhere; the sample as a whole holds those more often.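 A percent growth of 40 corresponds to 60% growth inhibition; 0 means no net growth; -100 means all cells died. Active threshold: below 10.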 A number with no mark means an inactive call. Activity calls are given as the source filed them.

Turning to `Cc1cc(=O)oc2cc(OCCCCOc3ccc(/C=C/C(=O)Nc4cccc(Cl)c4)cc3)ccc12`, the growth in the experiment with NCI-H23 lung was 57.2%; with NCI-H226 lung, 35.9%; in the experiment with NCI-H322M lung, 87.4%; in the experiment with HOP-62 NSCLC it was 54.9%; in the experiment with NCI-H460 lung, 54.4%; in the experiment on HOP-92 NSCLC, 50.9%. Also, the growth is 60.3% in the experiment on NCI-H522 lung; 55.4% in the experiment on A549/ATCC NSCLC; 54.7% in the experiment on 786-0 renal; 62.3% in the experiment with COLO 205 colon; 46.5% in the experiment with DU-145 prostate; 63.8% in the experiment on K-562 leukemia. Besides, the growth was 29.8% in the experiment on MALME-3M melanoma; 88.3% in the experiment with MDA-MB-231 breast; 61.4% in the experiment on SF-268 CNS; 78.6% with SF-295 CNS; 72.6% with SF-539 CNS; 81.5% in the experiment with UACC-257 melanoma. For the same molecule, the growth with M14 melanoma was 71.9%.
With `CC1(c2ccccc2)NC(=O)N(CC(=O)Nc2ccc(C(=O)/C=C/c3ccccc3)cc2)C1=O` (configuration not stated), the growth in the experiment with NCI-H23 lung is 65.5%; in the experiment on NCI-H226 lung it was 45.7%; in the experiment on NCI-H322M lung, 90.2%; in the experiment with HOP-62 NSCLC, 85.9%; with NCI-H460 lung, 69.4%; in the experiment on HOP-92 NSCLC, 50.7%. Also, the growth with NCI-H522 lung was 71.4%; with A549/ATCC NSCLC, 44.3%; in the experiment with 786-0 renal it was 42.6%; in the experiment on COLO 205 colon it was 76.4%; with DU-145 prostate, 62.1%; with K-562 leukemia, 22.4%. Also, the growth with MALME-3M melanoma was 77.6%; in the experiment on MDA-MB-231 breast, 67.7%; in the experiment on SF-268 CNS, 52.2%; with SF-295 CNS, 50.9%; in the experiment with SF-539 CNS it was 43.3%; with UACC-257 melanoma, 63.5%. Moreover, the growth with M14 melanoma was 48.2%.
As to `CC(=O)Nc1ccc(-c2cn(-c3cccc(C(=O)Nc4ccc(Cl)c(C(F)(F)F)c4)c3)nn2)cn1`, the growth with NCI-H23 lung was -67.6% (active); in the experiment with NCI-H226 lung it was -72.8% (active); in the experiment with NCI-H322M lung, -18.7% (active); in the experiment with HOP-62 NSCLC it was -60.2% (active); in the experiment with NCI-H460 lung, -73.3% (active); in the experiment with HOP-92 NSCLC, -30.8% (active). Also, the growth is -63.2% (active) in the experiment on NCI-H522 lung; -43.4% (active) in the experiment with A549/ATCC NSCLC; -34.4% (active) in the experiment with 786-0 renal; -40.9% (active) in the experiment with COLO 205 colon; 3.54% (active) in the experiment with DU-145 prostate; 4.92% (active) in the experiment with K-562 leukemia. Also, the growth with MALME-3M melanoma was -89.6% (active); in the experiment on MDA-MB-231 breast it was -87% (active); with SF-268 CNS, 6.74% (active); in the experiment with SF-295 CNS, -64.2% (active); with SF-539 CNS it was -97.4% (active); in the experiment on UACC-257 melanoma it was -21.8% (active). The growth in the experiment on M14 melanoma was -49.1% (active).
On to `O=C(Nc1ccc(Cl)c(C(F)(F)F)c1)c1cncc(C#Cc2cnc3ccc(N4CCOCC4)nn23)c1`, for which the growth was -18.7% (active) with NCI-H23 lung; -32.8% (active) in the experiment on NCI-H226 lung; 6.5% (active) in the experiment on NCI-H322M lung; 11.1% in the experiment on HOP-62 NSCLC; 29.3% in the experiment with NCI-H460 lung; -48.6% (active) with HOP-92 NSCLC. Also, the growth is -11.3% (active) in the experiment with NCI-H522 lung; 16.1% with A549/ATCC NSCLC; -28.5% (active) in the experiment with 786-0 renal; 11.9% in the experiment with COLO 205 colon; 20.6% with DU-145 prostate; 13.3% in the experiment with K-562 leukemia. Also, the growth in the experiment with MALME-3M melanoma is -39.8% (active); with MDA-MB-231 breast it was -44.6% (active); with SF-268 CNS, 7.89% (active); in the experiment with SF-295 CNS, 5.28% (active); with SF-539 CNS, -42% (active); in the experiment on UACC-257 melanoma, 6.55% (active). For the same molecule, the growth in the experiment on M14 melanoma is 11.3%.
For `CN1C(=O)N(C)C2SC(N/N=C/c3ccccc3)=NC21` (configuration not stated), the growth was 79.5% in the experiment with NCI-H23 lung; 98.1% with NCI-H226 lung; 98.3% in the experiment with NCI-H322M lung; 76.9% with HOP-62 NSCLC; 68.9% with NCI-H460 lung; 111% in the experiment with HOP-92 NSCLC. Besides, the growth with NCI-H522 lung was 60.4%; in the experiment on A549/ATCC NSCLC it was 72.4%; in the experiment on 786-0 renal, 82.3%; in the experiment with COLO 205 colon it was 92.5%; in the experiment on DU-145 prostate it was 97.1%; in the experiment on K-562 leukemia it was 19.2%. Besides, the growth was 61.6% with MALME-3M melanoma; 56.5% in the experiment on MDA-MB-231 breast; 82.9% in the experiment on SF-268 CNS; 66.6% in the experiment on SF-295 CNS; 64.5% with SF-539 CNS; 90.5% in the experiment with UACC-257 melanoma. For the same molecule, in the experiment with M14 melanoma, the growth was 48.4%.
With `CN1CCN(Cc2ccc(NC(=O)c3cncc(C#Cc4cnc5ccc(N[C@@H]6CCOC6)nn45)c3)cc2C(F)(F)F)CC1`, the growth was -81.3% (active) in the experiment on NCI-H23 lung; -94.9% (active) in the experiment on NCI-H226 lung; -99.2% (active) in the experiment with NCI-H322M lung; -75.5% (active) in the experiment with HOP-62 NSCLC; -30% (active) in the experiment with NCI-H460 lung; -82% (active) in the experiment with HOP-92 NSCLC. The growth is -71.6% (active) in the experiment on NCI-H522 lung; -56% (active) with A549/ATCC NSCLC; -77.4% (active) in the experiment on 786-0 renal; -65.5% (active) in the experiment with COLO 205 colon; -100% (active) in the experiment on DU-145 prostate; -0.568% (active) in the experiment with K-562 leukemia. Moreover, the growth with MALME-3M melanoma was -99.1% (active); with MDA-MB-231 breast, -94.7% (active); in the experiment with SF-268 CNS it was -80.7% (active); in the experiment with SF-295 CNS, -98.6% (active); in the experiment on SF-539 CNS it was -100% (active); in the experiment on UACC-257 melanoma, -85.9% (active). In the experiment with M14 melanoma, the growth is -83.3% (active).
Turning to `CN1CCc2c(sc3ncnc(N/N=C/c4ccc5ccccc5c4)c23)C1`, the growth was 66.1% in the experiment on NCI-H23 lung; 86.1% in the experiment on NCI-H226 lung; 97% in the experiment on NCI-H322M lung; 82% in the experiment with HOP-62 NSCLC; 0.259% (active) in the experiment with NCI-H460 lung; 89.2% with HOP-92 NSCLC. For the same molecule, the growth is 83.9% with NCI-H522 lung; 42.7% in the experiment with A549/ATCC NSCLC; 51% in the experiment with 786-0 renal; 36.3% in the experiment with COLO 205 colon; 68.8% in the experiment with DU-145 prostate; 13.9% with K-562 leukemia. Moreover, the growth in the experiment with MALME-3M melanoma is 91.2%; in the experiment with MDA-MB-231 breast, 48%; in the experiment on SF-268 CNS, 68.9%; in the experiment on SF-295 CNS, 53.9%; with SF-539 CNS, 29.1%; in the experiment with UACC-257 melanoma, 107%. The growth in the experiment on M14 melanoma was 82%.
For the molecule `N#Cc1ccc(-c2nn(-c3ccc(C(=O)O)cc3)cc2CNc2ccc(Oc3ccccc3)cc2)cc1`, the growth in the experiment with NCI-H23 lung was 12%; in the experiment with NCI-H226 lung, 85.1%; in the experiment on NCI-H322M lung it was 88.2%; with HOP-62 NSCLC, 37.4%; in the experiment with NCI-H460 lung, 40.2%; with HOP-92 NSCLC it was 38.8%. Also, the growth with NCI-H522 lung is 66.8%; with A549/ATCC NSCLC, 46.5%; in the experiment on 786-0 renal, 30.5%; with COLO 205 colon, 118%; with DU-145 prostate, 65.4%; in the experiment on K-562 leukemia it was 42.7%. In addition, the growth is 93.9% in the experiment on MALME-3M melanoma; 72.5% in the experiment on MDA-MB-231 breast; 50.1% in the experiment on SF-268 CNS; 49.3% with SF-295 CNS; 38.9% with SF-539 CNS; 56.1% in the experiment with UACC-257 melanoma. In the experiment on M14 melanoma, the growth is 34.9%.
